Screens deposited in PubChem by National Center for Advancing Translational Sciences (NCATS).
PLK1 PBD inh: qHTS for Inhibitors of PLK1-PDB (polo-like kinase 1 - polo-box domain): Primary Screen. Serine/threonine-protein kinase PLK1 (Homo sapiens), P53350. Plk1 PBD binding of FITC phosphopeptide, fluorescence polarization. Potency, µM, without a hit: max response, negative = inhibition, hits mostly inhibitors. actives 2.8% (n = 360,000); note: series mostly up to about 57 µM; % is set by controls: 0 for no effect and ±100 for the full control effect; nearly all actives have a fitted effect of over 65% in size
JMJD2A Tudor: qHTS Assay for Inhibitors of JMJD2A-Tudor Domain; Lysine-specific demethylase 4A (Homo sapiens), O75164; AlphaScreen JMJD2A-Tudor / H3K4me3 peptide binding; Potency, µM (highest dose often 114 µM), for the others: at the top dose activity change, negative = inhibition, actives largely listed as inhibitors; actives 4.4% (n = 390,000); note: % is set by controls: 0 for no effect and ±100 for the full control effect; nearly all actives have a fitted effect of over 50% in size
Sfp PPTase inh: qHTS Assay for Inhibitors of Bacillus subtilis Sfp phosphopantetheinyl transferase (PPTase); 4'-phosphopantetheinyl transferase ffp (Bacillus subtilis), Q9F4F7; Biochemical Sfp PPTase activity, qHTS; Potency, µM, without a hit: largest response in the series, negative = inhibition, actives largely listed as inhibitors; actives 3.5% (n = 310,000); AID 1490, 2009;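 note: the enzyme is Sfp with the accession as filed and its product quenches rhodamine fluorescence; 0% = enzyme reaction without inhibitor and -100% = no enzyme wells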
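Step 1, compound plus 15 nM Sfp-PPTase, 15 min, room temperature. Step 2, add rhodamine-CoA (5 uM) and BHQ-2-YbbR (12.5 uM). Step 3, read 525/598 nm fluorescence at 0 and 30 min.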
BAZ2B block: qHTS Assay for Inhibitors of BAZ2B. Bromodomain adjacent to zinc finger domain protein 2B (Homo sapiens), Q9UIF8. AlphaScreen BAZ2B-H3K14Ac peptide displacement. Potency, µM (series often up to 114 µM), inactives show at the highest dose activity change, negative = inhibition, actives largely listed as inhibitors. actives 4.4% (n = 360,000). AID 504333, 2011; note: % is set by controls: 0 for no effect and ±100 for the full control effect; nearly all actives have a fitted effect of over 60% in size
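BAZ2B 50 nM plus b-H3(5-23)K14Ac 50 nM, PBS pH 7.4/0.01% Tween-20, 30 min RT; compound added (max 110 uM), 30 min RT; streptavidin donor/Ni-chelate acceptor beads 10 ug/mL final, 20 min dark; AlphaScreen read.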
G9a inh: qHTS Assay for Inhibitors of Histone Lysine Methyltransferase G9a | actives 8.8% (n = 350,000) | G9a H3K9 monomethylation, AlphaScreen, 2 h | Potency, µM (series often up to 102 µM), for the others: at the top dose activity, negative = inhibition, actives largely listed as inhibitors; note: % is set by controls: 0 for no effect and ±100 for the full control effect; nearly all actives have a fitted effect of over 75% in size
Target sequence (Q96KQ7 913-1193 limits assumed): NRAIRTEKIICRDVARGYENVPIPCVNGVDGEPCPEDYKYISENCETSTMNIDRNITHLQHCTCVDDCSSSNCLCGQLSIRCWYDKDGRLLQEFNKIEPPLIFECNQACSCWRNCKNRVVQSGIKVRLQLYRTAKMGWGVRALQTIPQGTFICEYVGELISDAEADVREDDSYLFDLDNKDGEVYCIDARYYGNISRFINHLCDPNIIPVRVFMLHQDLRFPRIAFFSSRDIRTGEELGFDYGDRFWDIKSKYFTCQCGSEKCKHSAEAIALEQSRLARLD
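Readings reflect AlphaScreen signal from monomethyl-H3K9 antibody detection. HMT at 20 nM; substrate b-H3K9 500 nM; cofactor SAM 20 uM; 2 h RT reaction; compounds tested as titrations in qHTS with 15 min preincubation.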
HP1b chromo inh: HTS for Inhibitors of HP1-beta Chromodomain Interactions with Methylated Histone Tails | AID 540317, 2011 | AlphaScreen HP1-beta / biotin-H3K9me3 peptide binding | Chromobox protein homolog 1 (Homo sapiens), P83916 | actives 0.56% (n = 390,000) | Potency, µM (titrated, usually from 114 µM), inactives show at the top dose activity change, negative = inhibition, hits mostly inhibitors; note: nearly all actives have a fitted effect of over 70% in size
Target sequence (P83916 whole entry, looked up): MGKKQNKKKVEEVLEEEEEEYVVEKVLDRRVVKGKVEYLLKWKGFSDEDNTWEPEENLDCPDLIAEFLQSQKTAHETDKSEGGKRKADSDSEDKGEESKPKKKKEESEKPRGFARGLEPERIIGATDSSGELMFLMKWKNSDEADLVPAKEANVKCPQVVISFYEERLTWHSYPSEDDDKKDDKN
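AlphaScreen: HP1-beta (50 nM) preformed 30 min with biotin-H3(1-18)K9me3 peptide (50 nM) in PBS pH 7.4, 0.01% Tween-20. Compound added for 30 min at RT, then streptavidin donor/nickel chelate acceptor beads (10 ug/mL) for 30 min.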
Numbers without * were called inactive; ? = inconclusive; . = not tested or not shown; [ ] = remark or other dose. In the library only some 12% were active in any assay of this set; here they are far more common. Calls come from the whole dose curve; as a rule, active = well fitted curve in the direction sought with a large enough effect; inconclusive = small, poorly fitted or top-dose-only effect, or another doubt; inactive = no such curve, though single readings can be large; an effect the other way counts as inactive or inconclusive. Potency is the fitted concentration of half-maximal effect.

SMILES | PLK1 PBD inh | JMJD2A Tudor | Sfp PPTase inh | BAZ2B block | G9a inh | HP1b chromo inh
CN(C)CCN(Cc1cc2cc3c(cc2[nH]c1=O)OCO3)C(=S)NCc1ccco1 | 5% | 9% | 6% | -2% | . | 57%
CCc1ccc(NC(=O)N(Cc2c[nH]c3ccccc23)C2CCCCCC2)cc1 | . | -16% | . | . | -32%[59 µM] | 29%
CC(C)c1ccccc1NC(=S)N1CCN(Cc2ccc3c(c2)OCO3)CC1 | -3% | -24% | 0% | ? | -35% | 10%
CCCCCCCCCCCCC/C=C/[C@@H](O)C(CO)NC(C)=O (stereo partly specified) | . | . | -17% | . | . | .
O=C(Cc1csc(NC(=O)Nc2ccc(Cl)cc2)n1)NCc1cccnc1 | -4% | -31% | . | ? | ? | 4%
Cc1cc(=O)[nH]c(N=N/C(=N/Nc2ccccc2C)c2ccccc2)n1 | -17% | ? | 7% | ? | 28µM* | ?
CC1C(=O)N2CCCc3cc(S(=O)(=O)N(C)c4ccccc4)cc1c32 (stereo unspecified) | -19% | -22% | -18% | 56µM* | . | 36%
Cc1cc(=O)[nH]c(SCC(=O)Nc2ccccc2C#N)c1C#N | ? | -24% | 32µM* | -24% | ? | 12%
COc1cc2ccc(NC(C)=O)cc2cc1OC | -10% | . | . | . | . | .
COc1ccc(-c2csc(Nc3cccnc3)n2)cc1 | -5% | -20% | 79µM* | -35% | -14%[59 µM] | 13%
CCCNC(=O)c1c(O)c2c([nH]c1=O)CCCC2 | ? | -12% | -22% | -11% | 5% | 7%
NC(Cc1ccc(Cl)cc1)c1csc(Nc2cc(NCCCO)ncn2)n1 (stereo unspecified) | -2% | . | . | . | . | .
CC(c1ccccc1)N1C(=O)c2ccc(C(=O)Nc3ccccc3C(=O)O)cc2C1=O (stereo unspecified) | 24µM* | ? | -2% | ? | . | 24%
O=C(c1cc(C(F)(F)F)cc(C(F)(F)F)c1)N1CCC[C@@]2(CCN(Cc3ccncc3)C2)C1 | . | . | -14% | . | ? | .
CC(=O)N1CCc2cc(C(=O)CN3CCN(c4ccccn4)CC3)ccc21 | -2% | 1% | 50µM* | 9% | 20µM* | 37%
CC(=O)Nc1scc(-c2ccccc2)[n+]1-c1ccc(C)cc1 | -3% | -13% | -24% | ? | 50µM* | 31%
CCOC(=O)c1ccc(Nc2ccc(-c3ccc(OC)c(OC)c3)nn2)cc1 | -6% | 63µM* | 20% | . | ? | 2%
CCOC(=O)c1c(NC(=S)NC)sc2c1CC(C)(C)SC2 | 24µM* | -20% | 20µM* | -6% | ? | 20%
COC(=O)c1cccnc1SCc1ccccc1 | -11% | 123% | -1% | 106% | 23%[59 µM] | 135%
COC(=O)c1ccc(/C=C2\SC(=S)N(CCCC(=O)NCCCN3CCOCC3)C2=O)cc1 | -5% | -33% | -3% | ? | ? | 71µM*
c1csc(C2=Nn3c(nnc3-c3ccncc3)SC2)c1 | 27µM* | -27% | ? | ? | -14%[0.501 µM] | -15%
COc1ccc(N2CCOCC2)c(NC(=O)c2cccnc2)c1 | 8% | -5% | -3% | ? | 14% | 30%
CC(=O)OC1CCC2(C)C(=CC=C3C2CCC2(C)C3CCC2C(C)/C=C/C(C)C(C)C)C1(C)C (stereo unspecified) | . | . | 7% | . | 1%[2.33 µM] | .
O=C(CNC(=O)c1ccccc1)OCc1cc(=O)n2nc(C3CC3)sc2n1 | . | -24% | . | -5% | 12%[59 µM] | -15%
COc1ccc2nc(N(Cc3ccccc3)C(=O)CCNC(C)=O)sc2c1 | 3% | -10% | 6% | -34% | 32µM* | 21%
SMILES | PLK1 PBD inh | JMJD2A Tudor | Sfp PPTase inh | BAZ2B block | G9a inh | HP1b chromo inh
C[C@@H](Oc1ccc(Oc2cnc3ccc(Cl)cc3n2)cc1)C(=O)O | . | . | . | . | 0%[12.7 µM] | .
O=S(=O)(NCCc1cn2ccccc2n1)c1ccc2c(c1)CCCC2 | -14% | -18% | -4% | -35% | 50µM* | 31%
O=c1cc(-c2ccccc2)nc(SCc2nc(-c3ccc(C(F)(F)F)cc3)no2)[nH]1 | . | 8% | . | 1% | -7%[59 µM] | 31%
CC(=O)OC(C(=O)N1CCN(c2ccc(F)cc2)CC1)c1ccccc1 (stereo unspecified) | -14% | -17% | 8% | -9% | -39%[59 µM] | 40%
CCN1/C(=C\C(C)=O)Sc2ccc(OC)cc21 | 2% | -23% | 2% | -28% | 5µM* | 12%
CCOC(=O)c1c[nH]c(=S)n(-c2ccccc2)c1=O | 3% | -18% | . | 6% | 24%[2.33 µM] | 65%
CCCC(=O)Nc1cc(C(=O)O)ccc1Sc1ccc(C)cc1 | ? | -12% | -10% | 1% | 45µM* | 34%
CSc1ccccc1NC(=O)CNCCCN1CCOCC1 | ? | 0.11µM* | ? | 56µM* | 3.5µM* | -26%[57 µM]
CCSc1nc2ccc(N3C(=O)C4C5C=CC(C5)C4C3=O)cc2s1 (stereo unspecified) | ? | -13%[57.1 µM] | 4% | 3% | 11µM* | -4%
CCOC(=O)c1c(C)[nH]c(C)c1C(=O)COC(=O)c1cc(OC)cc(OC)c1 | -12% | ? | 1% | ? | ? | -24%
O=[S+]([O-])(c1ccc2c(c1)OCCO2)N1CCN([S+](=O)([O-])c2c(F)cc(F)cc2Br)CC1 | . | -24% | . | . | . | .
CCCc1nc2ccc(C(=O)OC)cn2c1Cc1cccc(F)c1 | -18% | . | . | . | . | .
Cc1ccoc1C(=O)N1CCCCC1C(=O)O (stereo unspecified) | 15µM* | -22%[11.4 µM] | 8% | . | -41% | ?
COc1ccc(-c2c(C#N)c(N)nc3sc(C(=O)c4ccccc4)c(N)c23)cc1 | -19% | 15% | -4% | 23% | 50µM* | 86%
CCc1nnc(NS(=O)(=O)c2ccc(NC(=S)NC(=O)c3cccnc3)cc2)s1 | -18% | 9% | -2% | 2% | . | 48%
CC(C)=CCC[C@](C)(O)C1CC[C@]2(C)[C@@H]1CC[C@@H]1[C@@]3(C)CCC(=O)C(C)(C)[C@@H]3CC[C@]12C (stereo partly specified) | . | . | 1% | . | . | .
Fc1cccc(CN2CCN(Cc3nc(CCc4ccccc4)no3)CC2)c1 | -2% | -5% | 5% | 6% | 10% | 60%
